Laboratory results from PubChem BioAssay (NCATS).
Results filed as inconclusive are left out. Active and inactive are the calls of the source. Calls come from the whole dose curve; as a rule, active = well fitted curve in the direction sought with a large enough effect; inconclusive = small, poorly fitted or top-dose-only effect, or another doubt; inactive = no such curve, though single readings can be large; an effect the other way counts as inactive or inconclusive.

Legend:
[1] = qHTS of pediatric cancer cell lines to identify multiple opportunities for drug repurposing: Primary screen for NB1643 cells (AID 1347099); note: nearly all actives have a fitted effect of over 50% in size; note: potency is the fitted concentration of half-maximal effect
Procedure, shortened: (§1)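 500-1,000 cells/well; 5 h pre-incubation 37 °C/5% CO2; compound pinned; 48 h; CellTiter-Glo, 15 min RT; luminescence. MIPE 11-pt from 0.78 nM, NPC 8-pt from 0.59 nM final. Bortezomib 2.3 µM final as positive control.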

[2] = qHTS of pediatric cancer cell lines to identify multiple opportunities for drug repurposing: Primary screen for LAN-5 cells (AID 1347100); note: potency is the fitted concentration of half-maximal effect
Procedure, shortened: (§2)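 Cells (500-1,000/well) rested 5 h, then received compounds for 48 h; metabolically active cells were measured by CellTiter-Glo luminescence. Final concentrations spanned up to 46 µM (MIPE, 11-point) or 0.59 nM-46 µM (NPC, 8-point) in primary screens, 11-point in follow-ups.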

[3] = qHTS of pediatric cancer cell lines to identify multiple opportunities for drug repurposing: Primary screen for BT-12 cells (AID 1347101); note: nearly all actives have a fitted effect of over 25% in size; note: potency is the fitted concentration of half-maximal effect
Procedure, shortened: as §2

[4] = qHTS of pediatric cancer cell lines to identify multiple opportunities for drug repurposing: Primary screen for Rh18 cells (AID 1347102); note: nearly all actives have a fitted effect of over 65% in size; note: potency is the fitted concentration of half-maximal effect
Procedure, shortened: as §2

[5] = qHTS of pediatric cancer cell lines to identify multiple opportunities for drug repurposing: Primary screen for OHS-50 cells (AID 1347103); note: nearly all actives have a fitted effect of over 40% in size; note: potency is the fitted concentration of half-maximal effect
Procedure, shortened: as §2

[6] = qHTS of pediatric cancer cell lines to identify multiple opportunities for drug repurposing: Primary screen for RD cells (AID 1347104); note: nearly all actives have a fitted effect of over 55% in size; note: potency is the fitted concentration of half-maximal effect
Procedure, shortened: as §1

[7] = qHTS of pediatric cancer cell lines to identify multiple opportunities for drug repurposing: Primary screen for control Hh wild type fibroblast cells (AID 1347106); note: nearly all actives have a fitted effect of over 55% in size; note: potency is the fitted concentration of half-maximal effect
Procedure, shortened: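 Cells (500-1,000/well) in growth media were settled 5 h at 37 degrees C, then given compounds for 48 h. Viability was read as CellTiter-Glo luminescence. Primary runs used MIPE at 11 points (0.78 nM-46 µM) and NPC at 8 points (0.59 nM-46 µM); follow-ups used 11 points.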

[8] = qHTS of pediatric cancer cell lines to identify multiple opportunities for drug repurposing: Primary screen for MG 63 (6-TG R) cells (AID 1347105); note: nearly all actives have a fitted effect of over 50% in size; note: potency is the fitted concentration of half-maximal effect
Procedure, shortened: as §1

[9] = qHTS of pediatric cancer cell lines to identify multiple opportunities for drug repurposing: Primary screen for Rh30 cells (AID 1347107); note: nearly all actives have a fitted effect of over 75% in size; note: potency is the fitted concentration of half-maximal effect
Procedure, shortened: as §2

[10] = qHTS of pediatric cancer cell lines to identify multiple opportunities for drug repurposing: Primary screen for Rh41 cells (AID 1347108);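 note: series mostly up to about 46 µM; luminescence drop marks cytotoxic hits; nearly all actives have a fitted effect of over 70% in size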
Procedure, shortened: as §1

Measured: Potency

CC(C)CN(C[C@@H](O)[C@H](Cc1ccccc1)NC(=O)O[C@H]1CO[C@H]2OCC[C@H]21)S(=O)(=O)c1ccc(N)cc1
active: [1] 18.7 µM | [2] 18.7 µM | [3] 3.85 µM | [5] 12.2 µM | [6] 14.8 µM
inactive: [4] | [7]

OC[C@H]1O[C@@H](OCCc2ccc(O)cc2)[C@H](O)[C@@H](O)[C@H]1O
not listed: [6] | [7] | [10]
inactive: all other assays above

CN1CCC[C@H]1CCO[C@](C)(c1ccccc1)c1ccc(Cl)cc1
active: [1] 20.9 µM | [6] 37.2 µM
not listed: [5] | [10]
inactive: all other assays above

C=C[C@@H]1CN2CCC1C[C@@H]2C(O)c1ccnc2ccc(OC)cc12 (stereo partly specified)
not listed: [6] | [10]
inactive: all other assays above

C[C@]12CCC3=C4CCC(=O)C=C4CC[C@@H]3[C@H]1CC[C@@]2(O)CC#N
not listed: [8] | [10]
inactive: all other assays above

CC[C@H](CC#N)OC(=O)N[C@@H](C)c1cccc(NC(=O)Nc2ccc(-c3cnco3)c(OC)c2)c1
inactive: [4] | [10]
active: [1] 0.743 µM | [2] 0.662 µM | [3] 0.611 µM | [5] 7.69 µM

C[C@H]1O[C@@H](n2cc(F)c(=O)[nH]c2=O)[C@H](O)[C@H]1O
inactive: [4] | [5] | [7]
active: [1] 18.7 µM | [2] 13.2 µM | [3] 27.3 µM

Cn1cc(-c2ccc3nnc(Sc4ccc5ncccc5c4)n3n2)cn1
inactive: [1] | [2] | [3] | [4] | [5] | [7]

CCN1CCC(n2cc(CNc3cc(Cl)c4ncc(C#N)c(Nc5ccc(F)c(Cl)c5)c4c3)nn2)CC1
active: [1] 18.7 µM | [2] 14.8 µM | [3] 24.3 µM | [4] 20.9 µM | [5] 17.2 µM | [6] 18.7 µM | [9] 23.5 µM
inactive: [7]

CN(C)CCOc1ccc(C(=C(CCCl)c2ccccc2)c2ccccc2)cc1
not listed: [5]
inactive: all other assays above

CC[C@H](C=C[C@@H](C)[C@H]1CC[C@H]2[C@@H]3CC=C4C[C@@H](O)CC[C@]4(C)[C@@H]3CC[C@]12C)C(C)C
not listed: [8]
inactive: all other assays above

CCCCN(CCCC)CC(O)c1cc(Cl)cc2c1-c1ccc(Cl)cc1C2=Cc1ccc(Cl)cc1 (stereo unspecified)
not listed: [6]
inactive: all other assays above

Cc1ccc(C(=O)N(CCCN)[C@@H](c2oc3cc(Cl)ccc3c(=O)c2Cc2ccccc2)C(C)C)cc1
inactive: [1] | [8] | [7] | [9]
active: [2] 0.001 µM | [3] 0.001 µM | [4] 26.4 µM | [5] 0.001 µM

C[C@@]1(C(=O)Nc2ccc(F)nc2)CCCN1c1nc(Nc2cc(C3CC3)[nH]n2)c2cccn2n1
active: [1] 0.0935 µM | [2] 0.0264 µM | [4] 16.6 µM | [5] 0.968 µM | [8] 11.8 µM | [7] 20.9 µM
inactive: [3]

CN1c2ccccc2C(=O)N2CCc3c([nH]c4ccccc34)C21 (stereo unspecified)
active: [1] 13.2 µM
not listed: [6]
inactive: all other assays above

COc1ccc(CCC(=O)Nc2nc3ccc(Cl)cc3s2)cc1OC
active: [1] 5.26 µM
not listed: [5] | [9] | [10]
inactive: all other assays above

Cc1nc(C(=O)NCC(=O)O)c(O)c2ccc(Oc3ccccc3)cc12
not listed: [5] | [7]
inactive: all other assays above

O=C1CCCC(=O)C1C(=O)c1ccc(C(F)(F)F)cc1[N+](=O)[O-]
not listed: [8]
inactive: all other assays above

CCNC(=O)[C@H]1O[C@@H](n2cnc3c(N)nc(NCCc4ccc(CCC(=O)O)cc4)nc32)[C@H](O)[C@H]1O
not listed: [5]
inactive: all other assays above

CC(=O)OCC(=O)[C@@]12OC(C)(C)O[C@H]1C[C@H]1[C@@H]3C[C@H](F)C4=CC(=O)C=C[C@]4(C)[C@@]3(F)[C@@H](O)C[C@@]12C
not listed: [5] | [10]
inactive: all other assays above
